{"source": "PubChem BioAssay (NCI)", "note": "About 79,000 compounds went through this panel and 15% of them were active in at least one assay; those are over-represented in the sample as a whole. Active and inactive are the calls of the source. Rule as the data show it: active = growth inhibition above about 70%; inactive = the rest."}
{"test": "NCI Yeast Anticancer Drug Screen. Data for the bub3 strain (AID 167)", "details": "S. cerevisiae bub3 mutant strain, at 50.0 µM, active compounds read high", "description": "Growth inhibition of yeast strains with defined genetic alterations is measured as a screen for potential anti-cancer activity. Selected strains with alterations in DNA damage repair or cell cycle control were exposed to compounds and growth inhibition was measured relative to vehicle treated controls. The strain used in this assay is bub3"}
{"molecule": "O=c1c(N2CCOCC2)c(N2CCOCC2)c1=O", "growth inhibition": "-24.4% (inactive)"}
{"molecule": "COc1cc(C(=O)C/C(CCC(=O)Nc2ccccc2[N+](=O)[O-])=N\\NC(=O)C(N)=O)ccc1O", "growth inhibition": "-16.2% (inactive)"}
{"molecule": "O=C1OC(=O)C2(Cl)C3C=CC(C3)C12", "note": "(stereo not given)", "growth inhibition": "-16.3% (inactive)"}
{"molecule": "CCOP(=O)(OCC)/C(=C\\n1ccc(=O)[nH]c1=S)C(=O)OC", "growth inhibition": "-28% (inactive)"}
{"molecule": "COc1ccc(/C(=N\\NC(=O)C(N)=O)C(c2ccc(OC)cc2)C2(O)C(=O)Nc3c(Cl)cccc32)cc1", "note": "(stereo not given)", "growth inhibition": "0.3% (inactive)"}
{"molecule": "CCCCCOS(=O)(=O)O", "growth inhibition": "-0.25% (inactive)"}
{"molecule": "C=CC(=O)OCCCCCCCCCC", "growth inhibition": "13.8% (inactive)"}
{"molecule": "O=NC1C2CCC(C2)C1N=O.[Co].[c-]1[c-][c-][cH-][c-]1", "note": "(stereo not given)", "growth inhibition": "13.6% (inactive)"}
{"molecule": "NC(=O)c1nnc2cc(F)ccc2c1N", "growth inhibition": "1.6% (inactive)"}
{"molecule": "O=C1c2ccccc2C(=O)c2cc(Br)ccc21", "growth inhibition": "-16.2% (inactive)"}
{"molecule": "CCCCOC(=O)c1ccc(OC(=O)Nc2ccccc2)cc1", "growth inhibition": "17.6% (inactive)"}
{"molecule": "Nc1nc(N)c(N=Nc2cc(Cl)cc(Cl)c2)c(=O)[nH]1", "growth inhibition": "3.15% (inactive)"}
{"molecule": "c1ccc(-c2nnn(CCN3CCCCC3)n2)cc1", "growth inhibition": "34% (inactive)"}
{"molecule": "Fc1ccc2c(c1)Nc1ccccc1S2", "growth inhibition": "-16% (inactive)"}
{"molecule": "NC(=S)Nc1ccccc1-c1ccccc1", "growth inhibition": "32.5% (inactive)"}
{"molecule": "CC(C)=NOC(=O)Nc1cccc2c1OCO2", "growth inhibition": "-35.5% (inactive)"}
{"molecule": "COc1ccc(NS(=O)(=O)c2ccc(N=Cc3c4ccccc4nc4ccccc34)cc2)nn1", "growth inhibition": "93.5% (active)"}
{"molecule": "COC(=O)N/N=C/c1c[nH]c2ccccc12", "growth inhibition": "-17.4% (inactive)"}
{"molecule": "O=Cc1ccc(N2CCCCC2)cc1", "growth inhibition": "-8.25% (inactive)"}
{"molecule": "N/N=C(\\C(=O)Nc1ccc(Cl)cc1Cl)C(c1cnc2ccccc2n1)[N+](=O)[O-]", "note": "(stereo not given)", "growth inhibition": "-9.45% (inactive)"}
{"molecule": "CCOC(=O)N1C/C(=C\\c2ccccc2)C(=O)/C(=C/c2ccccc2)C1", "growth inhibition": "9.15% (inactive)"}
{"molecule": "CCCN=C(N)NC#N", "growth inhibition": "-16.6% (inactive)"}
{"molecule": "NC(=O)c1ccc(=S)[nH]c1", "growth inhibition": "-6.1% (inactive)"}
{"molecule": "COc1ccc(-c2c3c(nc4nc(SCC(=O)c5ccc(Br)cc5)nc(N)c24)CCCC3)cc1OC", "growth inhibition": "-16.6% (inactive)"}
{"molecule": "NC(=S)NNC(=O)C(Cc1ccccc1)NC(=O)OCc1ccccc1", "note": "(stereo not given)", "growth inhibition": "15.7% (inactive)"}
{"molecule": "CC(=O)/C=C\\c1cc(C)ccc1O", "growth inhibition": "8.25% (inactive)"}
{"molecule": "Oc1ccccc1C=Nc1ccc(Cl)cc1", "growth inhibition": "-21.6% (inactive)"}
{"molecule": "COC(=O)C1C(c2ccccc2)C1(C#N)C#N", "note": "(stereo not given)", "growth inhibition": "-5.55% (inactive)"}
{"molecule": "CCOC(=O)CSc1nnc(N)s1", "growth inhibition": "-6.75% (inactive)"}
{"molecule": "Cc1cc2c(C)nn(Cc3ccc(Cl)cc3Cl)c2c(C#N)c1C", "growth inhibition": "5.8% (inactive)"}
{"molecule": "CCN(CC)CCCCCOC(=O)c1cccc(N)c1", "growth inhibition": "27.2% (inactive)"}
{"molecule": "CC(C(=O)O)[C@H]1CC[C@H]2[C@@H]3CCC4=CC(=O)CC[C@]4(C)[C@H]3CC[C@]12C", "note": "(stereo not given in full)", "growth inhibition": "2.5% (inactive)"}
{"molecule": "[Cl-].[Dy+3].[O-]/N=C(\\c1ccccc1)c1ccccn1.[O-]/N=C(\\c1ccccc1)c1ccccn1.[O-]/N=C(\\c1ccccc1)c1ccccn1", "growth inhibition": "19.4% (inactive)"}
{"molecule": "C=CCNC(=S)/N=C/c1c(C(=O)OCC)[nH]n(-c2ccccc2)c1=O", "growth inhibition": "-26% (inactive)"}
{"molecule": "O=c1oc2ccc(Br)cc2cc1-n1nnc2ccccc21", "growth inhibition": "15.9% (inactive)"}
{"molecule": "CC(=O)NC1C(OCc2ccccc2)OC(CO)C(O)C1OCc1ccccc1", "note": "(stereo not given)", "growth inhibition": "-2.9% (inactive)"}
{"molecule": "COC1OC2COC(c3ccccc3)OC2C(OC(C)=O)C1OS(=O)(=O)c1ccc(C)cc1", "note": "(stereo not given)", "growth inhibition": "-4.65% (inactive)"}
{"molecule": "COc1ccc(S(=O)(=O)N2OC2c2ccccc2)cc1", "note": "(stereo not given)", "growth inhibition": "1.65% (inactive)"}
{"molecule": "Clc1ccc2cn[nH]c2c1", "growth inhibition": "-18.9% (inactive)"}
{"molecule": "CC1(C)S[C@@H]2[C@H](NC(=O)C3(N)CCCCC3)C(=O)N2[C@H]1C(=O)O", "growth inhibition": "-59.6% (inactive)"}
